Laboratory results reported in PubChem BioAssay.
Activity calls are given as the source filed them.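 How the source made its calls, unless noted: active means inhibition at or above 50% at 10 µM; inactive means inhibition below 50%.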

Columns and labels:
[1] = inhibitors of TNFa-induced NFkB p65 translocation, primary screen, imaging, HUVEC, MLSMR starter and 10KST1 sets (AID 438;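 active means inhibition above 20% together with a positive visual image hit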;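 further: compound added about 3h40 before a 20 min TNFalpha stimulation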;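 on inhibition: signal is the nuclear over cytoplasmic p65 intensity ratio per well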); conditions: HUVEC TNFa-induced p65 nuclear translocation; cell count: measured here: nuclei count (cytotoxicity indicator), at 2.08 µM; inhibition: at 2 µM, stronger effect = higher value, 0% TNFa-plus-vehicle, 100% no-TNFa wells
[2] = reduction of polyQ htt aggregates in cells – imaging, exon1htt(103Q)mCFP cells, high-content imaging, primary screen (AID 483;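 active means visual image review flags a hit and inhibition of aggregation exceeds 20%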;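 further: compound exposure lasted 3 days before fixation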;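 on nuclei count: percent of the per-plate median nuclei count of sample wells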); conditions: exon1htt(103Q)mCFP cell line, aggregate imaging, at 2 µM; inhibition of aggregation: stronger effect = higher value; nuclei count: measured here: cell count, toxicity
[3] = endothelial E-selectin expression blockers – imaging, HUVEC, immunofluorescence, MLSMR starter and 10KST1 sets, primary screen (AID 487;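 active means visually confirmed hit in the image check and inhibition above 20%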;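 on inhibition: signal is fraction of cell area covered by stained E-selectin grains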;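 on nuclei count: 100% = median nuclei count of all wells on the same plate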); conditions: HUVEC TNFalpha-induced E-selectin immunofluorescence imaging, at 2 µM; inhibition: stronger effect = higher value; nuclei count: measured here: cell number, toxicity
[4] = molecular target: Voltage-gated potassium channel subunit beta-2 (Rattus norvegicus) (UniProt P62483); test: inhibitors of rat Kvbeta2 reductase activity – biochemical, NADPH fluorescence, primary screen (AID 622;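 active means fluorescence slope higher than the sample average by over 3 SD, cut at about -0.22 in these data, passing the limit was not always enough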;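 further: slope of raw intensity against log time taken from 70 to 1610 s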); conditions: recombinant KvBeta, 4-cyanobenzaldehyde reduction, at 10 µM, stronger effect = higher value
Chain of Voltage-gated potassium channel subunit beta-2 (Rattus norvegicus) (P62483 whole entry, looked up): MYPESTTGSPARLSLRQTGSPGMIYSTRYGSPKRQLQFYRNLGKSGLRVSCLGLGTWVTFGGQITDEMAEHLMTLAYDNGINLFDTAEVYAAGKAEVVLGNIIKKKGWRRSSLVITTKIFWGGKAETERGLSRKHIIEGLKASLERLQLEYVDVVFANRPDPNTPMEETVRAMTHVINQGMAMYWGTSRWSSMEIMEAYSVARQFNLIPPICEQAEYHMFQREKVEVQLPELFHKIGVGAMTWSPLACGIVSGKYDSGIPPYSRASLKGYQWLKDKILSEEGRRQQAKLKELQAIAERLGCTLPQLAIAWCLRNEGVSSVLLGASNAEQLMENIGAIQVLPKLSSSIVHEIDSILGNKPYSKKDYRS

[5] = molecular target: Voltage-gated potassium channel subunit beta-2 (Rattus norvegicus) (UniProt P62483); test: enhancers of rat Kvbeta2 NADPH turnover – biochemical, NADPH fluorescence, primary screen (AID 623;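 active means NADPH fluorescence slope more negative than the mean of all samples by about 3 SD, 99.7% confidence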;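 further: fluorescence intensity change per second fitted from 20 to 320 s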); conditions: Recombinant KvBeta, NADPH fluorescence decrease slope, 10 min; at 10 µM; stronger effect = lower value
[6] = molecular target: Alpha-2C adrenergic receptor (Homo sapiens) (UniProt P18825); test: compounds altering alpha2C-coupled GIRK flux – cell-based, HEK293 alpha2C/GIRK1/2, thallium flux, primary screen (AID 624;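 active means fluorescence slope after compound addition differing from the mean of all screened samples at 99.7% confidence, in either direction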;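 further: slope of fluorescence ratio to pre-addition baseline per second over 15 to 24 s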); conditions: thallium flux BTC fluorescence, at 10 µM, actives lie on both sides
Chain of Alpha-2C adrenergic receptor (Homo sapiens) (P18825 whole entry, looked up): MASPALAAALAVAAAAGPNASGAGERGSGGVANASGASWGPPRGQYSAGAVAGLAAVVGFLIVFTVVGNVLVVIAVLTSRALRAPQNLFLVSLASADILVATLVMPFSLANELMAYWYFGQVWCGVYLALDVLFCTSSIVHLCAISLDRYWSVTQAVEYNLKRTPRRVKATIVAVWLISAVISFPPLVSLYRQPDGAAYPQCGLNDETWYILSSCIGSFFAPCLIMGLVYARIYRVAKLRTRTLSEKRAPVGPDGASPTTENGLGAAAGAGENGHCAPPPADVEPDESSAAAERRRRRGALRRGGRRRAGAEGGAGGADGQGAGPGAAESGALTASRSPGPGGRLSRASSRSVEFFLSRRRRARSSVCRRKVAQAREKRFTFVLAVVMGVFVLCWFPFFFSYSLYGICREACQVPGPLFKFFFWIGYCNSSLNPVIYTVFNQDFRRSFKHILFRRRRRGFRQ

[7] = blockers of RIG-like receptor reporter activation – cell-based, Sendai virus stimulus, luciferase, 10K MLSCN set, TLR/RLR signaling modifier project, primary screen (AID 602276); conditions: HEK293 RL24 IRF3 luciferase reporter, at 10 µM, stronger effect = higher value;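 further: firefly luciferase from ISG56 promoter only with Renilla not read in this screen; 0% = Sendai virus plus DMSO and 100% = medium plus DMSO without virus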
[8] = TLR3 IRF3 reporter activation blockers – cell-based, poly I:C stimulus, luciferase, 10K MLSCN set, primary screen (AID 602277;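 active means inhibition of the reporter signal at or above 50%; inactive means inhibition below 50%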); conditions: HEK293-TLR3 RL24 IRF3 luciferase reporter, at 10 µM, stronger effect = higher value

| Compound | cell count [1] | inhibition [1] | inhibition of aggregation [2] | nuclei count [2] | inhibition [3] | nuclei count [3] | fluorescence slope [4] | NADPH fluorescence slope [5] | slope [6] | inhibition [7] | inhibition [8] |
| --- | --- | --- | --- | --- | --- | --- | --- | --- | --- | --- | --- |
| O=C1c2ccccc2C(=O)N1CCCCN1CCN(CCCCN2C(=O)c3ccccc3C2=O)CC1 | 401 | -3.5% (inactive) | 17.2% (inactive) | 2.4% | -22.5% (inactive) | 86.8% | -0.408 (inactive) | -3.8e-05 (inactive) | 0.00409 (inactive) | 14.1% (inactive) | 10.6% (inactive) |
| COc1ccccc1N(CC(=O)Nc1cccnc1)S(C)(=O)=O | 623 | 9.2% (inactive) | 20.5% (inactive) | 92.6% | 58.2% (inactive) | 34.6% | -0.408 (inactive) | -6.4e-05 (inactive) | 0.00671 (inactive) | 7.85% (inactive) | 17.6% (inactive) |
| O=C(Nc1ccccc1-c1ccccc1)NC1CCN(CC(=O)N2CCOCC2)CC1 | 537 | -39.8% (inactive) | -5% (inactive) | 113% | -63.8% (inactive) | 109% | -0.433 (inactive) | -7.3e-05 (inactive) | 0.00795 (inactive) | 9.32% (inactive) | 27.5% (inactive) |
| Cc1cc(C)cc(NC(=O)C2CCCN(c3nccc(C)n3)C2)c1 (stereo not drawn) | 373 | -6% (inactive) | -20.4% (inactive) | 115% | -57.3% (inactive) | 117% | -0.463 (inactive) | -8.4e-05 (inactive) | 0.00586 (inactive) | 9.71% (inactive) | 18.5% (inactive) |
| Cc1cc(NC(=O)c2cnn3c(C(F)F)cc(C4CC4)nc23)no1 | 747 | -3.3% (inactive) | 23% (inactive) | 100% | 27.3% (inactive) | 98.5% | -0.486 (inactive) | -3.5e-05 (inactive) | 0.00638 (inactive) | 9.48% (inactive) | 19.3% (inactive) |
| O=C(c1ccc(-c2ccccc2)cc1)N1CCN(c2ncccn2)CC1 | 332 | -21.2% (inactive) | 11.5% (inactive) | 76% | -38.6% (inactive) | 85.3% | -0.429 (inactive) | -2.4e-06 (inactive) | 0.00541 (inactive) | 2.14% (inactive) | 28.8% (inactive) |
| CC(C)c1ccc(-c2nc(N3CCOCC3)[nH]c(=O)c2C#N)cc1 | 321 | -8.9% (inactive) | -12% (inactive) | 95.4% | -32.8% (inactive) | 114% | -0.405 (inactive) | -2e-05 (inactive) | 0.00599 (inactive) | 13.1% (inactive) | 13.1% (inactive) |
| COc1ccc(S(=O)(=O)Nc2ccc(F)c(F)c2)cc1Cl | 723 | 8.5% (inactive) | 5.1% (inactive) | 102% | -8.3% (inactive) | 98.5% | -0.496 (inactive) | -1.9e-05 (inactive) | 0.0057 (inactive) | 8.01% (inactive) | 31.5% (inactive) |
| CN(C)c1nc(SCCOC(=O)c2ccccc2)nc(N(C)C)n1 | 775 | -4.7% (inactive) | -21.8% (inactive) | 118% | -45.1% (inactive) | 102% | -0.385 (inactive) | 2.1e-06 (inactive) | 0.00433 (inactive) | 8.47% (inactive) | 11.2% (inactive) |
| Cc1c(C(=O)NCc2ccccc2)oc2c1C(=O)CCC2 | 530 | -18.8% (inactive) | -28.3% (inactive) | 101% | -70% (inactive) | 121% | -0.372 (inactive) | -6.4e-05 (inactive) | 0.00395 (inactive) | -4.65% (inactive) | -7.05% (inactive) |
| CCOCCCNC(=O)C1CCN(S(=O)(=O)c2c(C)noc2/C=C\c2ccc(OC)cc2)CC1 | 345 | 1.2% (inactive) | 32.8% (inactive) | 99.9% | -122% (inactive) | 114% | -0.36 (inactive) | 3.9e-05 (inactive) | 0.00493 (inactive) | -4.28% (inactive) | 0.813% (inactive) |
| CCN(CC)CCOc1cccc(C(C)C)c1 | 657 | -5.3% (inactive) | -2.7% (inactive) | 104% | 1.1% (inactive) | 76.3% | -0.393 (inactive) | -7.6e-05 (inactive) | 0.00629 (inactive) | 6.62% (inactive) | 13.5% (inactive) |
| CNC(=O)C1C2C=CC3(O2)C1C(=O)N(C1CC1)C3C(=O)NCc1ccc(OC)cc1 (stereo not drawn) | 199 | 11.8% (inactive) | -5.5% (inactive) | 102% | 41.6% (inactive) | 98.4% | -0.533 (inactive) | -3.2e-05 (inactive) | 0.00639 (inactive) | 14.1% (inactive) | 20.2% (inactive) |
| CCOC(=O)c1c(NC(=O)c2nn(CC)cc2Br)c(C#N)cn1-c1ccccc1 | 467 | 0.6% (inactive) | -9.2% (inactive) | 51.8% | -36.5% (inactive) | 93.5% | -0.407 (inactive) | -2.9e-05 (inactive) | 0.00368 (inactive) | 0.0192% (inactive) | -9.02% (inactive) |
| C=CCN1C(=O)C2(c3ccccc31)C1CCCC=C1C(C#N)=C(N)C2(C#N)C#N (stereo not drawn) | 752 | -19.9% (inactive) | 10.4% (inactive) | 110% | 41% (inactive) | 101% | -0.559 (inactive) | -8.6e-06 (inactive) | 0.00492 (inactive) | -7.36% (inactive) | -8.22% (inactive) |
| CC(C)OC(=O)c1ccc(NC(=O)C2C3CC4OC(=O)C2C4C3)cc1 (stereo not drawn) | 324 | -10.5% (inactive) | -9.4% (inactive) | 103% | -115% (inactive) | 151% | -0.327 (inactive) | -6e-05 (inactive) | 0.00657 (inactive) | -44.9% (inactive) | -88.7% (inactive) |
| CCOc1ccc2[nH]c(=O)c(CN(Cc3nnnn3CCc3ccccc3)CC3CCCO3)cc2c1 (stereo not drawn) | 742 | -1.7% (inactive) | -4.9% (inactive) | 113% | 17.7% (inactive) | 107% | -0.476 (inactive) | -0.000196 (inactive) | 0.00465 (inactive) | 3.9% (inactive) | 16.9% (inactive) |
| Cc1c(C(=O)OC2CCCCC2)[nH]c2c1C(=O)CC(C)(C)C2 | 342 | -8.9% (inactive) | -22% (inactive) | 108% | 14.6% (inactive) | 68.9% | -0.407 (inactive) | -9.3e-06 (inactive) | 0.00193 (inactive) | -3% (inactive) | -13.3% (inactive) |
| Cc1cc(C(=O)N2CCN(C/C=C/c3ccccc3)CC2)no1 | 242 | 8.7% (inactive) | -4.4% (inactive) | 101% | 11.3% (inactive) | 98.6% | -0.465 (inactive) | 1.9e-06 (inactive) | 0.0056 (inactive) | 13% (inactive) | 25.3% (inactive) |
| C=CCn1c(SCC(=O)O)nnc1-c1cccc(Cl)c1 | 753 | 1.3% (inactive) | -0.4% (inactive) | 103% | 19.3% (inactive) | 108% | -0.453 (inactive) | -8e-06 (inactive) | 0.00296 (inactive) | 8.76% (inactive) | 18.9% (inactive) |
| COc1ccccc1NC(=O)CSC1CC(=O)N(c2ccc3c(c2)OCO3)C1=O (stereo not drawn) | 685 | -3.4% (inactive) | -2.5% (inactive) | 95.7% | -109% (inactive) | 122% | -0.622 (inactive) | 2.7e-05 (inactive) | 0.00433 (inactive) | 17.9% (inactive) | 21.8% (inactive) |
| CC1(C)OC(=O)C(=CNc2ccccc2F)C(=O)O1 | 604 | -9.5% (inactive) | 29.9% (inactive) | 95.6% | 22.8% (inactive) | 96.8% | -0.606 (inactive) | -1.2e-05 (inactive) | 0.0057 (inactive) | 14.1% (inactive) | 28% (inactive) |
| Cc1cc(C)n(CC(=O)O)n1 | 341 | -1.8% (inactive) | -4.2% (inactive) | 102% | -49.5% (inactive) | 121% | -0.317 (inactive) | -5.4e-05 (inactive) | 0.0047 (inactive) | 12.8% (inactive) | 18.3% (inactive) |
| CC(O)c1c(OCc2ccccc2)ncnc1OCc1ccccc1 (stereo not drawn) | 426 | 0.5% (inactive) | -7.1% (inactive) | 65.7% | -36.1% (inactive) | 115% | -0.44 (inactive) | -0.000123 (inactive) | 0.00502 (inactive) | 10.6% (inactive) | 20.8% (inactive) |
| COc1ccccc1N1C(=O)CC(Sc2nc(C)cc(C)n2)C1=O (stereo not drawn) | 613 | -8.2% (inactive) | 15% (inactive) | 95.3% | -30.9% (inactive) | 90.9% | -0.447 (inactive) | -9.1e-05 (inactive) | 0.0075 (inactive) | 14.5% (inactive) | 19.3% (inactive) |
| COc1ccc(C(=O)N2CCN(S(=O)(=O)c3cc(Cl)ccc3OC)CC2)cc1 | 398 | 7.3% (inactive) | -29.4% (inactive) | 64.6% | -74.2% (inactive) | 106% | -0.368 (inactive) | -2.2e-05 (inactive) | 0.00259 (inactive) | 16.1% (inactive) | 18% (inactive) |
| CN1C(=O)CC(N2CCC(C(N)=O)(N3CCCCC3)CC2)C1=O (stereo not drawn) | 540 | 5.4% (inactive) | -7.1% (inactive) | 111% | 10.3% (inactive) | 117% | -0.593 (inactive) | -4.9e-05 (inactive) | 0.00424 (inactive) | 15% (inactive) | 16.9% (inactive) |
| O=C(C1CCCN(S(=O)(=O)c2cccnc2)C1)N1CCN(c2ccccn2)CC1 (stereo not drawn) | 671 | -0.3% (inactive) | -27.9% (inactive) | 108% | -1.7% (inactive) | 108% | -0.581 (inactive) | -1.6e-05 (inactive) | 0.00648 (inactive) | 5.38% (inactive) | 14% (inactive) |
